Assay results published in PubChem BioAssay (NCI).
Compounds without any hit were thinned out: in the full panel of roughly 79,000, 15% have a hit. A number with no mark means an inactive call. The source made the active and inactive calls. Cut-off read from the data, not from the text of the source: active = growth inhibition above about 70%; inactive = the rest.

Key:
[1] = NCI Yeast Anticancer Drug Screen. Data for the rad50 strain (AID 155);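 note: 0% = growth of vehicle-only cultures of the same strain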; details: S. cerevisiae rad50 strain growth inhibition, hits give high values
Summary of the method: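 Relative growth inhibition (compound vs vehicle) was measured in yeast with a defined repair-gene alteration.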

[2] = NCI Yeast Anticancer Drug Screen. Data for the mec2-1 strain (AID 157); details: S. cerevisiae mec2-1 strain, hits give high values
Summary of the method: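 Strain: mec2-1 (DNA repair/cell cycle alteration). Compound exposure, then growth measured; inhibition expressed relative to vehicle.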

[3] = NCI Yeast Anticancer Drug Screen. Data for the sgs1 mgt1 strain (AID 161);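 note: 0% = growth of cultures given vehicle only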; details: S. cerevisiae sgs1 mgt1 strain, hits give high values
Summary of the method: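 Read-out: growth inhibition vs vehicle controls. Cells: mutant yeast strain deficient in DNA damage repair.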

[4] = NCI Yeast Anticancer Drug Screen. Data for the cln2 rad14 strain (AID 165);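 note: 0% = growth equal to vehicle treated cultures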; details: S. cerevisiae cln2 rad14 strain, hits give high values
Summary of the method: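 Compounds are applied to the cln2 rad14 yeast strain, and growth is then compared with that of vehicle-treated cultures to give inhibition.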

[5] = NCI Yeast Anticancer Drug Screen. Data for the bub3 strain (AID 167); details: S. cerevisiae bub3 mutant strain, hits give high values
Summary of the method: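 Screening used yeast with an engineered genetic alteration affecting cell cycle control. Compound-exposed cultures were compared with vehicle cultures, and reduced growth was taken as inhibition.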

[6] = NCI Yeast Anticancer Drug Screen. Data for the mlh1 rad18 strain (AID 175); details: S. cerevisiae mlh1 rad18 strain growth inhibition, hits give high values
Summary of the method: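 Read-out is yeast growth inhibition, calculated against vehicle-only controls. The compound was applied to a strain engineered with DNA damage repair alterations.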

[7] = at 5.0 µM (retest, dose inferred, filed as 0.5)
[8] = at 50.0 µM (retest, dose inferred, filed as 5.0)

| Structure (SMILES) | growth inhibition [1, 7] | growth inhibition [1, 8] | growth inhibition ([1]; at 50.0 µM) | growth inhibition [2, 7] | growth inhibition [2, 8] | growth inhibition ([2]; at 50.0 µM) | growth inhibition [3, 7] | growth inhibition [3, 8] | growth inhibition ([3]; at 50.0 µM) | growth inhibition [4, 7] | growth inhibition [4, 8] | growth inhibition ([4]; at 50.0 µM) | growth inhibition [5, 7] | growth inhibition [5, 8] | growth inhibition ([5]; at 50.0 µM) | growth inhibition [6, 7] | growth inhibition [6, 8] | growth inhibition ([6]; at 50.0 µM) |
| --- | --- | --- | --- | --- | --- | --- | --- | --- | --- | --- | --- | --- | --- | --- | --- | --- | --- | --- |
| COc1ccc(C2C3=C(CCC(CN(C)C)C3=O)OC3=C2C(=O)C(CN(C)C)CC3)cc1 (centres undefined) | -17% | -7% | -35.5% | -3% | -1% | 4.1% | -20% | -5% | -20.6% | -1% | 1% | 44.7% | -17% | -17% | -3.5% | – | – | – |
| CCCCCCCCCCCCCC(=O)OCC(O)CO (centres undefined) | 2% | 2% | -2.25% | 2% | 28% | 6.1% | 4% | 11% | -0.5% | 7% | 10% | 75.3% (active) | 1% | 22% | 8.05% | 3% | 12% | 8.55% |
| CCOC(=O)NC(NC(=O)OCC)C(=O)Nc1cccc2c(OC(=O)C(NC(=O)OCC)NC(=O)OCC)c(N=Nc3ccc(S(=O)(=O)Nc4nccs4)cc3)cc(N=Nc3ccc(S(=O)(=O)Nc4nccs4)cc3)c12 (tested in a mixture with another compound) | 94% (active) | 43% | 78.7% (active) | 97% (active) | 59% | 74.9% (active) | 96% (active) | 58% | 65.8% | 95% (active) | 70% (active) | 70.3% (active) | 95% (active) | 59% | 61.8% | 88% (active) | 29% | 83.1% (active) |
| c1ccc(NCCSc2nc3ccccc3s2)cc1 | 6% | 44% | 42.3% | 9% | 22% | 27.4% | 2% | 80% (active) | 26% | -21% | 43% | 8.55% | 24% | 70% (active) | 81.6% (active) | 8% | 77% (active) | 77.7% (active) |
| CN(C)C(=S)/N=c1\ss/c(=N/C(=S)N(C)C)n1-c1ccc([N+](=O)[O-])cc1 | 6% | 32% | 97.8% (active) | 18% | 41% | 93.3% (active) | 1% | 33% | 97.8% (active) | -7% | -2% | 91.3% (active) | 5% | 4% | 98.8% (active) | 4% | 30% | 98.2% (active) |
| CC(C)(C)N/N=C(\C(=O)NC1=C(Cl)C(=O)c2ccccc2C1=O)C1C=CCS1(=O)=O (centres undefined) | 7% | 89% (active) | 90.2% (active) | -10% | 65% | 72.3% (active) | -4% | 86% (active) | 68.4% | -26% | 48% | 31.3% | 0% | 92% (active) | 84% (active) | – | – | – |
| S=c1[nH]c2ccc(Cl)cc2s1 | -22% | 54% | 72.9% (active) | -2% | 69% | 65.8% | -13% | 92% (active) | 82.2% (active) | -60% | 31% | 83.8% (active) | -19% | 77% (active) | 42% | -19% | 91% (active) | 87.2% (active) |
| COc1ccc(C2=C(Cl)C(=O)N(c3ccc(OC)cc3OC)C(=O)C2(Cl)Cl)cc1 | 4% | 42% | 74.5% (active) | -9% | 36% | 89.9% (active) | 5% | 54% | 70.8% (active) | -9% | 25% | 44.5% | -5% | 28% | 56.5% | – | – | – |
| CC(C)N(C(=O)c1ccc(Cl)c(Cl)c1)C(C)C | -15% | -14% | -0.55% | -14% | 4% | 10.8% | -1% | 0% | 15.1% | 29% | -26% | 13.4% | 6% | -25% | 9.2% | -12% | 0% | -5.65% |
| CC(=O)Nc1ccc2c(c1)/C(=N/O)c1ccccc1-2 | -5% | 76% (active) | 67.2% | -11% | 90% (active) | 42% | -1% | 89% (active) | 74.9% (active) | -11% | 56% | 64.5% | -3% | 77% (active) | 72.4% (active) | 17% | 92% (active) | 77.3% (active) |
| NC1CCCCC1N.O=S(=O)([O-])CCCN1CCN(CCO)CC1.O=S(=O)([O-])CCCN1CCN(CCO)CC1.[Pt+4] | 8% | 98% (active) | -8.45% | 8% | 99% (active) | -9.95% | 12% | 98% (active) | 23.1% | 44% | 66% | -15.8% | -24% | 97% (active) | -2.7% | – | – | – |
| C=CCC(O)C(=O)OC1CC(C)CCC1C(C)(C)c1ccccc1 (centres undefined) | -1% | 99% (active) | 99% (active) | 6% | 99% (active) | 99.2% (active) | 8% | 99% (active) | 99.5% (active) | -6% | 98% (active) | 98.8% (active) | 8% | 98% (active) | 99.4% (active) | 9% | 98% (active) | 99.2% (active) |
| O=C(CC1(O)C(=O)Nc2c(Cl)cc(Cl)cc21)c1ccc(Br)cc1 (centres undefined) | 3% | 3% | 93.1% (active) | -9% | -9% | 92% (active) | -23% | -23% | 92% (active) | -8% | -8% | 91.8% (active) | 7% | 7% | 94.3% (active) | -1% | -1% | 92.7% (active) |
| O=C1NC(=O)N(c2ccc([N+](=O)[O-])cc2)C1=O | 9% | 3% | -0.3% | 8% | 2% | 1.1% | 3% | 6% | -2.95% | 9% | 5% | 18.1% | 6% | 5% | -4.4% | 0% | 7% | 10.2% |
| CN(Cc1ccccc1)c1nc(=[N+](C)C)ss1 | 5% | -1% | 4.35% | -5% | -1% | 8.8% | 11% | 8% | 26.3% | 17% | 15% | -30.9% | 14% | 11% | 12.2% | 10% | 16% | 33.4% |
| S=C(N/N=C/c1ccccn1)N1CCCCCC1 | 99% (active) | 100% (active) | 88.8% (active) | 98% (active) | 100% (active) | 92.8% (active) | 98% (active) | 99% (active) | 91.6% (active) | 97% (active) | 100% (active) | 92.8% (active) | 99% (active) | 100% (active) | 92.2% (active) | – | – | – |
| Cc1ccc(C2SCc3nc4ccccc4n32)cc1 (centres undefined) | -4% | 51% | 31.2% | -38% | 39% | 20.8% | -26% | 57% | 49.1% | 2% | 46% | 34% | -2% | 93% (active) | 70.4% (active) | – | – | – |
| C(=N\Nc1ccc2ccccc2n1)/c1ccccn1.CC(=O)[O-].CC(=O)[O-].[Zn+2] | -4% | 2% | 16.7% | 2% | -2% | 39.3% | -3% | -3% | 84.3% (active) | -3% | 0% | -19.6% | -1% | -1% | 18.3% | 2% | 0% | 57.4% |
| CCCCCCCCCC(=O)NN=C(C)C | -129% | 54% | 93.1% (active) | -49% | 45% | 83.2% (active) | -59% | 75% (active) | -2.75% | -67% | 81% (active) | 88.2% (active) | -72% | 41% | 88% (active) | – | – | – |
| NS(=O)(=O)c1ccc(NC(=S)/N=C\C(C(=O)c2ccccc2)=C(\O)c2ccccc2)cc1 | 7% | 12% | 6.9% | -2% | -15% | 1.7% | 0% | -5% | 9.8% | -19% | -18% | 41.5% | 3% | 8% | 8.15% | 10% | -7% | 2.15% |
